Assay results from PubChem BioAssay (NCATS).
Records with an inconclusive call do not appear. A call without a number means that no potency is given here. Unmarked numbers belong to inactive results. The source made the active and inactive calls. Calls follow the shape of the dose curve; as a rule, active = well fitted inhibition curve with a large enough effect; inconclusive = small, poorly fitted or top-dose-only effect; inactive = flat fitted curve, though single readings scatter.

Assay: P-glycoprotein substrates identified in KB-8-5-11 adenocarcinoma cell line, qHTS therapeutic library screen (AID 1346987); also: nearly all actives have a fitted effect of over 65% in size
Conditions: KB-8-5-11 (P-gp overexpressing) viability, CellTiter-Glo, 72 h; series mostly up to 44.5 µM
Outline: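 Human cervical adenocarcinoma KB-8-5-11 cells, selected in colchicine to over-express P-gp and assayed without it, were exposed for 72 h to titrated compounds. An ATP-based luminescent viability signal gave AC50.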
Potency is read from the fitted curve at half-maximal effect.

Question: Which Potency does the source give for `CNCc1ccc(-c2cc(-c3nc(-c4ccc(S(=O)(=O)C(C)C)cc4)cnc3N)on2)cc1` here?
Answer: Its Potency is 1.3 µM (active).

Question: For `CC1CCC2(OC1)OC1CC3C4CCC5C[C@@H](O[C@@H]6O[C@H](CO[C@@H]7OC[C@@H](O)[C@H](O)[C@H]7O)[C@H](O)[C@H](O)[C@H]6O)CC[C@]5(C)C4CC[C@]3(C)C1C2C` (stereo not given in full), which Potency is on record?
Answer: Its Potency is “inactive”.

Question: For `CC1=C(COC2OC(CO)C(O)C(O)C2O)C(C(CO)C(=O)O)CC1` (stereo not given), which Potency is on record?
Answer: The Potency was “inactive”.

Question: For `C=C[C@]1(C)C=C2CCC3C(C)(CCC[C@@]3(C)C(=O)O)C2CC1` (stereo not given in full), which Potency is on record?
Answer: The Potency was “inactive”.

Question: Which Potency does the source give for `CC(C)(O)C1CCC(C)(C2CCC3(C)C4CCC5C(C)(C(=O)OC6OC(CO)C(O)C(O)C6O)C(O)CC(O)C56CC46CCC23C)O1` (stereo not given) here?
Answer: The Potency was “inactive”.

Question: For `CC1CCC2(C(=O)O)CCC3(C)C(=CCC4C5(C)CCC(OC(=O)/C=C/c6ccccc6)C(C)(C)C5CCC43C)C2C1C` (stereo not given), which Potency is on record?
Answer: Its Potency is “inactive”.

Question: With `C/C(=C\C=C\C(C)C1CCC2(C)C3CCC4C(C)(C)C(=O)CCC45CC35CCC12C)C(=O)O` (stereo not given) as the compound, how does the Potency read?
Answer: The Potency was “inactive”.

Question: For `COc1ccc(C(=O)C2CCN(CC(=O)N(Cc3nc4c(c(=O)[nH]3)COCC4)CC3CC3)CC2)cc1`, which Potency is on record?
Answer: Its Potency is “inactive”.

Question: With `CC1CCC2(C=O)C(CO)=CCCC2C1(C)CC(=O)O` (stereo not given) as the compound, how does the Potency read?
Answer: Its Potency is “inactive”.

Question: Which Potency does the source give for `CC(Oc1ccc2[nH]nc(/C=C/c3cnn(CCO)c3)c2c1)c1c(Cl)cncc1Cl` (stereo not given) here?
Answer: The Potency was 1.03 µM (active).

Question: With `COc1ccc2c(OC)c3ccoc3nc2c1OC` as the compound, how does the Potency read?
Answer: The Potency was “inactive”.

Question: With `CC1(C)CC(=O)C2=C(C1)NC(=S)NC2c1cccc(O)c1` (stereo not given) as the compound, how does the Potency read?
Answer: Its Potency is 5.8 µM (active).

Question: Which Potency does the source give for `C/C=C1\[C@H](OC2OC(COC3OC(CO)C(O)C(O)C3O)C(O)C(O)C2O)OC=C(C(=O)OC)[C@H]1CC(=O)OCCc1ccc(O)cc1` (stereo not given in full) here?
Answer: The Potency was “inactive”.

Question: For `Cc1ccc(NC(=O)C(=O)NC2CC(C)(C)NC(C)(C)C2)cc1`, which Potency is on record?
Answer: Its Potency is “inactive”.

Question: Which Potency does the source give for `COc1ccc(/C=C/C(=O)O[C@@H]2[C@@H](O)[C@@H](O)[C@H](O[C@@H]3C=C(CO)[C@H]4[C@H](O[C@@H]5O[C@H](CO)[C@@H](O)[C@H](O)[C@H]5O)OC=C[C@H]43)O[C@H]2C)cc1O` here?
Answer: The Potency was “inactive”.

Question: With `NC(=O)Nc1cc(-c2cccc(F)c2)sc1C(=O)NC1CCCNC1` (stereo not given) as the compound, how does the Potency read?
Answer: The Potency was 8.2 µM (active).

Question: Which Potency does the source give for `Cc1cc(Nc2ccc(NC(=O)c3ccc(Nc4ccnc5ccccc45)cc3)cc2)nc(N)n1` here?
Answer: Its Potency is “inactive”.

Question: Which outcome does the source give for `C[C@@H]1O[C@@H](O[C@H]2[C@H](O)[C@@H](C(=O)O)O[C@@H](O[C@H]3CC[C@@]4(C)C(CC[C@]5(C)C4CC=C4C6CC(C)(C)CC[C@]6(C(=O)O)CC[C@]45C)C3(C)C)[C@@H]2O[C@@H]2OC[C@@H](O)[C@H](O)[C@H]2O)[C@H](O)[C@H](O)[C@H]1O` (stereo not given in full) here?
Answer: The outcome was “inactive [at 9.29 µM]”.

Question: Which Potency does the source give for `C=C1CCC2C(C)(C)C(O)CCC2(C)C1CCC(C)CCOC(C)=O` (stereo not given) here?
Answer: Its Potency is “inactive”.

Question: For `C=C(C(=O)O)[C@@H]1CC[C@@]2(C)CC[C@H](O)[C@@]2(C(C)=O)C1`, which Potency is on record?
Answer: Its Potency is “inactive”.

Question: For `C[C@@H]1[C@H]2[C@H](O[C@@H]3O[C@H](CO)[C@@H](O)[C@H](O)[C@H]3O)OC=C(C(=O)O)[C@H]2C[C@@H]1O`, which Potency is on record?
Answer: Its Potency is “inactive”.

Question: Which Potency does the source give for `C[C@@H]1C(=O)O[C@H]2C[C@]34[C@H]5C[C@@H](C(C)(C)C)[C@]36[C@@H](OC(=O)[C@H]6O)O[C@]4(C(=O)O5)[C@]21O` here?
Answer: Its Potency is “inactive”.

Question: Which Potency does the source give for `CC1CC(=O)C2=C(CCC3(O)C(O)c4c(O)cccc4C(=O)C23O)C1` (stereo not given) here?
Answer: Its Potency is “inactive”.

Question: Which Potency does the source give for `CN1C2CCC1CC(OC(=O)[C@H](CO)c1ccccc1)C2` (stereo not given in full) here?
Answer: Its Potency is “inactive”.

Question: With `CC1(C)CC[C@]2(C(=O)O)[C@H](O)C[C@]3(C)C(=CCC4[C@@]5(C)CC[C@H](O[C@@H]6O[C@H](CO[C@@H]7OC[C@H](O)[C@H](O)[C@H]7O[C@@H]7OC[C@@H](O)[C@H](O)[C@H]7O)[C@@H](O)[C@H](O)[C@H]6O[C@@H]6O[C@H](CO)[C@@H](O)[C@H](O)[C@H]6O)C(C)(C)C5CC[C@]43C)[C@@H]2C1` (stereo not given in full) as the compound, how does the activity change, negative = cytotoxicity read?
Answer: The activity change, negative = cytotoxicity was 6.47% [at 9.29 µM].

Question: Which Potency does the source give for `CC[C@H](CO)Nc1nc(NCc2ccc(-c3ccccn3)cc2)c2ncn(C(C)C)c2n1` here?
Answer: Its Potency is 0.231 µM (active).

Question: Which Potency does the source give for `CC1C(=O)CC2C3CCC(C(=O)O)C12CC3(C)CO` (stereo not given) here?
Answer: Its Potency is “inactive”.

Question: Which Potency does the source give for `Cn1cncc1C(N)(c1ccc(Cl)cc1)c1ccc2c(c1)c(-c1cccc(Cl)c1)cc(=O)n2C` (stereo not given) here?
Answer: The Potency was 3.26 µM (active).

Question: With `C=C[C@]1(C)C[C@H](O)[C@@H]2[C@H](OC(=O)[C@@H]2C)C1/C(C)=C/O[C@@H]1O[C@H](CO)[C@@H](O)[C@H](O)[C@H]1O` (stereo not given in full) as the compound, how does the Potency read?
Answer: Its Potency is “inactive”.

Question: For `CC(C)Oc1ccc(C(=O)NC(CNC(=O)CN(C)C)Cc2ccc(-c3cn4cccc(C(C)O)c4n3)cc2)cc1Cl` (stereo not given), which Potency is on record?
Answer: The Potency was 6.51 µM (active).
